# Where a name gives a salt, the structure may show the parent alone.
# Experiments:
# Assay in all cases: Euclidean distance of Cell Painting phenotypic profile (signed KS, 77 features) to DMSO centroid (dimensionless distance); higher = stronger phenotypic change vs DMSO (phenoactivity)
# Details in all cases: 48 h; 5 or 10 uM (library dependent)
# 786-O = tested on: 786-O
# Method in brief: (§1)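 Phenoactivity is defined as the Euclidean distance from a compound profile to the median vehicle profile. Each profile comprised 77 Harmony features, scored as signed Kolmogorov-Smirnov statistics versus same-plate vehicle wells, then plate-position corrected, correlation-weighted and replicate-averaged at the top dose. Five cancer lines and one healthy fibroblast line were exposed to library compounds for 48 h at 10 or 5 uM (0.1% DMSO final).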
# A549 = tested on: A549
# Method in brief: as §1
# DU145 = tested on: DU145
# Method in brief: as §1
# FB = tested on: FB
# Method in brief: as §1
# HEPG2 = tested on: HEPG2
# Method in brief: as §1
# OVCAR4 = tested on: OVCAR4
# Method in brief: as §1
SMILES,Euclidean distance (786-O),Euclidean distance (A549),Euclidean distance (DU145),Euclidean distance (FB),Euclidean distance (HEPG2),Euclidean distance (OVCAR4)
N[C@@H](Cc1ccc(N(CCCl)CCCl)cc1)C(=O)O [Melphalan],2.91,2.76,1.19,2.75,2.72,2.13
Nc1ccncc1 [4-Aminopyridine],1.38,0.626,0.961,0.938,0.429,0.946
C[C@H]1CCC/C=C/[C@@H]2C[C@H](O)C[C@H]2[C@H](O)/C=C/C(=O)O1 [Brefeldin A],3.77,3.61,4.53,4.79,4.54,3.85
CNC(=O)Oc1cccc2ccccc12 [Carbaryl],1.83,1.3,0.843,0.842,0.501,1.03
Cc1ncc(CNC(=O)N(CCCl)N=O)c(N)n1 [Nimustine Hydrochloride],1.62,0.894,0.692,0.831,0.722,0.918
O=C(C[S+]([O-])C(c1ccccc1)c1ccccc1)NO (configuration not stated) [Adrafinil],1.35,0.729,0.936,0.942,0.585,1.57
C=CCC(C(=O)NC(N)=O)C(C)C (configuration not stated) [Apronal],1.22,0.684,1.07,0.907,0.938,1.09
C[C@]12CC[C@H](O)C[C@@H]1CC[C@@H]1[C@@H]2CC[C@]2(C)C(=O)CC[C@@H]12 [Epiandrosterone],1.32,1.2,0.784,1.34,0.785,0.989
CN1[C@@H]2C[C@@H](OC(=O)[C@H](CO)c3ccccc3)C[C@H]1[C@@H]1O[C@@H]12 [Scopolamine HBr],1.07,0.645,0.406,0.816,0.391,1.01
c1cc2c(cc1[C@H]1OC[C@H]3[C@@H]1CO[C@@H]3c1ccc3c(c1)OCO3)OCO2 [Sesamin],1.03,0.791,0.678,1.13,2.07,1.1
O=c1[nH]c2ccc(Cl)cc2c(N[C@@H]2CN3CCC2CC3)c1-c1nc2ccccc2[nH]1,4.06,4.17,3.75,3.55,3.51,4.86
OC(c1ccccc1)(c1ccccc1)C1CCNCC1 [Azacyclonol],2.95,2.91,3.75,3.06,2.31,3.18
COc1ccc2[nH]cc(CCN)c2c1 [5-Methoxytryptamine],0.978,0.912,0.758,1.38,0.952,0.882
CCNC1(c2cccs2)CCCCC1=O (configuration not stated) [Tiletamine Hydrochloride],1.22,1.39,1.26,1.39,0.678,1.75
Cc1sc2c(c1C)C(c1ccc(Cl)cc1)=N[C@@H](CC(=O)OC(C)(C)C)c1nnc(C)n1-2,3.44,2.14,2.03,3.52,1.96,1.96
COc1ccc2c3c([nH]c2c1)C(C)=NCC3 [Harmaline],1.25,0.845,1.34,1.09,0.398,1.37
N#Cc1nn(-c2c(Cl)cc(C(F)(F)F)cc2Cl)c(N)c1[S+]([O-])C(F)(F)F (configuration not stated) [Fipronil],0.855,1.11,0.897,1.05,0.591,0.894
C[C@]12CC[C@@H](O)C[C@@H]1CC[C@@H]1[C@@H]2CC[C@]2(C)C(=O)CC[C@@H]12 [Androsterone],1.51,0.773,1.2,1.28,0.665,1.07
O=P1(NCCCl)OCCCN1CCCl (configuration not stated) [Ifosfamide],0.866,0.788,1.12,0.925,1.13,1.39

SMILES,Euclidean distance (786-O),Euclidean distance (A549),Euclidean distance (DU145),Euclidean distance (FB),Euclidean distance (HEPG2),Euclidean distance (OVCAR4)
O=C(O[C@H]1C[C@H]2CC[C@@H](C1)[N+]21CCCC1)C(O)(c1ccccc1)c1ccccc1 [Trospium chloride],0.712,0.693,0.879,0.927,0.66,1.39
O=c1c2ccccc2[se]n1-c1ccccc1 [Ebselen],1.37,1.48,1.01,1.16,0.769,1.42
O=P1(N(CCCl)CCCl)NCCCO1 (configuration not stated) [Cyclophosphamide Monohydrate],1.18,0.863,1.62,0.969,2.05,1.07
CCC(=O)CCCCC[C@@H]1NC(=O)[C@H]2CCCCN2C(=O)[C@H]([C@@H](C)CC)NC(=O)[C@H](Cc2cn(OC)c3ccccc23)NC1=O [Apicidin],3.74,3.31,1.07,2.16,1.52,1.84
CN1[C@@H]2CC[C@H]1C[C@@H](OC(=O)[C@H](CO)c1ccccc1)C2 [Hyoscyamine],0.984,0.92,0.681,0.505,0.646,1.31
C[C@]12N[C@H](Cc3ccccc31)c1ccccc12 [MK-801 (Dizocilpine)],0.525,0.829,1.2,0.635,1.41,1.23
O=[N+]([O-])/C=C/c1ccc2c(c1)OCO2,4.42,2.25,0.868,2.39,0.782,2.34
N=C(N)NN [Aminoguanidine hydrochloride],0.96,1.11,0.602,0.888,0.598,0.998
COc1ccc(OC)c(C(O)C(C)N)c1 (configuration not stated) [Methoxamine HCl],0.732,0.76,1.03,1.08,0.595,1.41
CC(C)NCC(O)c1ccccc1Cl (configuration not stated) [Clorprenaline HCl],1.06,1.11,0.599,1.22,0.405,1.29
C[C@](O)(COc1ccc(C#N)cc1)C(=O)Nc1ccc(C#N)c(C(F)(F)F)c1,1.54,1.28,0.792,1.72,1.24,1.74
Cl[TeH]1(Cl)(Cl)OCCO1.N,1.48,1.83,2.01,1.31,1.27,2.09
CCOC(=O)c1cncn1[C@H](C)c1ccccc1 [Etomidate],2.62,1.77,2.36,2.6,1.08,1.9
Cn1cc(C2=C(c3cn(C4CCN(Cc5ccccn5)CC4)c4ccccc34)C(=O)NC2=O)c2ccccc21,1.96,3.16,1.32,0.965,0.683,1.79
Cc1ccc2c(c1)[C@]13CCCC[C@@H]1[C@H](C2)N(C)CC3 [Dimemorfan phosphate],1.28,1.25,1.36,3.6,2.34,1.19
CC(C)[C@]12O[C@H]1[C@@H]1O[C@]13[C@]1(O[C@H]1C[C@H]1C4=C(CC[C@@]13C)C(=O)OC4)[C@@H]2O [Triptolide (PG490)],3.96,3.27,3.16,4.12,2.73,3.81
CN1C(=O)COc2c(C(=O)NC3CN4CCC3CC4)cc(Cl)cc21 (configuration not stated) [Azasetron HCl],0.735,0.632,0.582,0.666,0.533,0.74
CC(=O)O[C@H]1C[C@@H]2CC[C@@H]3[C@H](CC[C@@]4(C)[C@H]3C[C@H]([N+]3(C)CCCCC3)[C@@H]4OC(C)=O)[C@@]2(C)C[C@@H]1[N+]1(C)CCCCC1 [Pancuronium dibromide],1.41,0.916,0.532,0.954,0.518,1.42

# Source: the supplement of paper PMC10127200
